Assay results as given in PubChem BioAssay (NCI).
About 83,000 compounds went through this panel and 20% of them were active in at least one assay; those are over-represented in the sample as a whole.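 Interpretation: 100, growth as untreated; towards 0, rising growth inhibition; 0, no net growth; 0 to -100, cell death. Compounds scoring below 10 were considered active.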 A number with no mark means an inactive call. The source made the active and inactive calls.

Experiments:
Assay in all cases: NCI-60 one-dose screen, 48 h (100 = growth as untreated, 0 = no growth, -100 = all killed)
Details in all cases: 10 µM unless noted
SR leukemia = tested on: SR leukemia
OVCAR-8 ovarian = tested on: OVCAR-8 ovarian
OVCAR-5 ovarian = tested on: OVCAR-5 ovarian
OVCAR-4 ovarian = tested on: OVCAR-4 ovarian
SK-OV-3 ovarian = tested on: SK-OV-3 ovarian
OVCAR-3 ovarian = tested on: OVCAR-3 ovarian
HS 578T breast = tested on: HS 578T breast
NCI/ADR-RES ovarian = tested on: NCI/ADR-RES ovarian
T-47D breast = tested on: T-47D breast
BT-549 breast = tested on: BT-549 breast
MDA-MB-435 melanoma = tested on: MDA-MB-435 melanoma
SW-620 colon = tested on: SW-620 colon
MCF7 breast = tested on: MCF7 breast
HCT-116 colon = tested on: HCT-116 colon
HCC-2998 colon = tested on: HCC-2998 colon
KM12 colon = tested on: KM12 colon
IGROV1 ovarian = tested on: IGROV1 ovarian

| Structure (SMILES) | growth (SR leukemia) | growth (OVCAR-8 ovarian) | growth (OVCAR-5 ovarian) | growth (OVCAR-4 ovarian) | growth (SK-OV-3 ovarian) | growth (OVCAR-3 ovarian) | growth (HS 578T breast) | growth (NCI/ADR-RES ovarian) | growth (T-47D breast) | growth (BT-549 breast) | growth (MDA-MB-435 melanoma) | growth (SW-620 colon) | growth (MCF7 breast) | growth (HCT-116 colon) | growth (HCC-2998 colon) | growth (KM12 colon) | growth (IGROV1 ovarian) [%] |
| --- | --- | --- | --- | --- | --- | --- | --- | --- | --- | --- | --- | --- | --- | --- | --- | --- | --- |
| COC1=C(C)C(=O)c2c(c(CCCl)c3n2CCC3O)C1=O (stereo not drawn) | 7.38% (active) | 12.1% | 10.4% | 79.1% | -9.52% (active) | 0.645% (active) | -6.16% (active) | 6.59% (active) | 81.2% | -30.4% (active) | -72.7% (active) | 8.6% (active) | -14.2% (active) | 9.41% (active) | -39.1% (active) | 0.859% (active) | – |
| COc1ccc(-c2nnc(COc3ccc(Cl)cc3Cl)o2)cc1OC | 46.8% | 20.1% | 74.6% | -33.1% (active) | 37.6% | 1.98% (active) | 4.73% (active) | 17.5% | -10.5% (active) | 80.1% | 48.4% | 40.6% | 32.9% | 34.3% | 95% | 58.9% | – |
| CCCCC[C@H](O)C/C=C1/C(=O)C=C[C@@H]1C/C=C\CCCC(=O)OC | 0.159% (active) | 13.8% | 129% | 83.9% | 118% | 11.6% | 88% | 18.7% | 69.3% | 35.3% | -9.31% (active) | 16.1% | 18.6% | 13% | 77.8% | 16.5% | – |
| COc1ccc(N)c(N)c1 | 121% | 108% | 110% | 103% | 96.9% | – | 110% | – | 92.6% | 88% | 101% | 109% | 60.2% | 96.1% | 92.7% | 101% | 107 |
| CCCCC[C@H](O)C/C=C1/C(=O)C=C[C@@H]1C/C=C\CCCC(=O)O | 15.8% | 33.7% | 152% | 77.8% | 118% | 22.2% | 95.6% | 54.4% | 50.4% | 54.5% | 36.9% | 51.9% | 19% | 44.5% | 76.5% | 50.9% | – |
| O=C(O)c1cn(C2CC2)c2cc(N3CCN(C(=O)Nc4nc(-c5ccc(Cl)cc5)cs4)CC3)c(F)cc2c1=O | 11.2% | 7.37% (active) | 27.5% | 23.7% | -2.39% (active) | 5.86% (active) | 35.5% | 38.1% | 5.75% (active) | 0.292% (active) | 9.36% (active) | 20.2% | 2.95% (active) | – | 30.6% | 8.97% (active) | – |
| C=CCc1cc(C)ccc1NC(C(=O)NCC(=O)OC)c1ccccc1 (stereo not drawn) | 95% | 100% | 86.7% | 105% | 91.2% | 105% | 106% | 92.7% | 77.2% | – | 101% | 117% | 89.8% | 101% | 98.7% | 99.4% | – |
| CS(=O)(=O)Nc1cc(-c2ccc3ncnc(Nc4cccc(Cl)c4F)c3c2)cnc1Cl | 43.5% | 60.8% | 38.3% | 77.2% | 30.5% | 25% | -3.32% (active) | 86.9% | -4.02% (active) | 17.9% | 46.2% | 46.3% | 11% | 46.7% | 45.3% | 69.3% | – |
| COc1cccc(-c2nc(-c3ccc(NC(=O)c4ccccc4)cc3)[nH]c2-c2ccnc(Br)c2)c1 | -2.71% (active) | 34% | 47.9% | 38.4% | 6.72% (active) | 40% | -25.8% (active) | 35.5% | 14.7% | 47.1% | – | 30.8% | 14.7% | 30.7% | 31.1% | 20% | – |
| O=C1/C(=C/c2ccc(F)cc2)Sc2c(Br)cccc21 | 50.5% | 64.9% | 101% | 82.3% | 84.1% | 86.3% | 80.3% | 71.9% | 43.4% | 87% | 102% | 89.4% | 20.1% | 85.8% | 99.3% | 86% | – |
| CC/C=C\C[C@@H](O)C/C=C1/C(=O)C=C[C@H]1C/C=C\CCCC(=O)OC | -17.5% (active) | -6.75% (active) | 54.1% | 44.9% | 99.3% | -2.32% (active) | 21% | 10.6% | 15.6% | -6.09% (active) | 1.93% (active) | -15.9% (active) | 9.31% (active) | -47.1% (active) | -88.1% (active) | -58.2% (active) | – |
| COc1ccc2c(c1)C(C)Cc1c(ncnc1-n1c(C)nc3ccccc31)N2C (stereo not drawn) | 4.92% (active) | 38.8% | 78.3% | 58.6% | 31.5% | 5.47% (active) | 2.46% (active) | 5.75% (active) | 36.6% | 51.7% | -30.7% (active) | 12% | 15.4% | 36.3% | 41.3% | 28.7% | – |
| COc1cc(Nc2cn[nH]c2-c2ccc(Cl)cc2)cc(OC)c1OC | 10.1% | 70.2% | 54.6% | 61.5% | 30.9% | 32.1% | 44.1% | -26% (active) | 23.4% | 46.5% | -37.1% (active) | 19.3% | 20.7% | 20.7% | -28.5% (active) | 20.2% | – |
| COC(=O)C(Cc1ccccc1)NC(=O)NC(=O)NC(=O)CI (stereo not drawn) | -41.6% (active) | 81.8% | 95.9% | 57.7% | 112% | -49.2% (active) | 111% | 71.5% | 59.3% | 79% | 24.4% | -28.4% (active) | 41.3% | 94.5% | 95.9% | 96.7% | – |
| Clc1ccc2c(c1)N(CCCN1CCCC1)c1ccccc1S2 | -30.1% (active) | 77.1% | 53.8% | 53.6% | 37.2% | 44% | 42.6% | 35.8% | 57.8% | 66.5% | -35.9% (active) | 26.2% | 6.29% (active) | 26.5% | 32% | 44.6% | – |
| CSc1ccc2c(c1)c(CCN)c(C)n2Cc1ccc(Cl)c(Cl)c1 | -61.6% (active) | -60.8% (active) | -58.2% (active) | -93.2% (active) | -91.2% (active) | -88.4% (active) | -39.2% (active) | -87.8% (active) | -73.7% (active) | -79.6% (active) | -91.4% (active) | -63.8% (active) | -68.9% (active) | -92.3% (active) | – | -90.2% (active) | – |
| COc1cccc(Cc2cc(-c3ccccc3)nn(CC(=O)c3ccccc3)c2=O)c1 | 0.342% (active) | 58.7% | 96.4% | 69.5% | 89.6% | 64.9% | 66.9% | 57.2% | 72.5% | 64.5% | 61.2% | 55.1% | 45.9% | 68.9% | – | 57.8% | – |
| O=C(/C=C/c1cccc2ccccc12)c1ccc(NC(=O)c2ccccc2CN2C(=O)c3ccccc3C2=O)cc1 | 23.5% | 75.4% | 96.6% | 58.7% | 82.3% | 34.7% | 66.2% | 61% | 71% | 68.8% | 6.48% (active) | 33.2% | 56.7% | 39.3% | 109% | 40.6% | – |
| COc1ccc(-c2csc(NC(=O)N3CCN(c4cc5c(cc4F)c(=O)c(C(=O)O)cn5C4CC4)CC3)n2)cc1 | 15.4% | 3.75% (active) | 25.5% | 18.4% | -8.98% (active) | -3.32% (active) | 28.8% | 57.5% | 5.11% (active) | -13.5% (active) | 3.67% (active) | 15.7% | 3.38% (active) | 5.37% (active) | 31% | 3.67% (active) | – |
